# HT1080-NT tox: kills 2HG-producing HT-1080-NT fibrosarcoma cells. HT-1080-NT fibrosarcoma viability, CellTiter-Glo ATP luminescence, 48 h. Potency, µM (titrated, usually from 46.1 µM), for inactives: at the highest dose activity, negative = less viability, hits mostly cytotoxic. actives 1.6% (n = 360,000). AID 686970;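 further: NT is the 2HG producing partner of a matched IDH1 knockdown line; 0% = DMSO-treated cells and -100% = media-only wells without cells; nearly all actives have a fitted effect of over 55% in size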
#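 A 48-hour cytotoxicity screen used HT-1080-NT cells plated 2 hours before compound delivery. ATP-based CellTiter-Glo luminescence measured viability, normalized to DMSO and no-cell controls.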
# HT1080 IDH1KD tx: kills HT-1080 cells with IDH1 knockdown; HT-1080 IDH1 knockdown viability, ATP luminescence, 48 h; Potency, µM (series often up to 46.1 µM), for the others: top-dose activity, negative = toxicity, actives largely listed as cytotoxic; actives 2% (n = 360,000); AID 686971;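 further: 0% = DMSO wells and -100% = cell-free medium wells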
#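 After a 2 h attachment period, IDH1KD HT-1080 cells took pin-transferred compound for 48 h at 37 °C; ATP-based luminescence after 10 min room-temperature reagent incubation reported viability.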
# DT40 TDP1 no CPT: qHTS for Inhibitors of human tyrosyl-DNA phosphodiesterase 1 (TDP1): qHTS in cells in absence of CPT. DT40 Tdp1-/- hTDP1 cells, no CPT, ATP luminescence, 48 h. actives 15% (n = 420,000). Potency, µM (titrated, usually from 46.2 µM), without a hit: top-dose activity change, negative = growth inhibition, usual class: inhibitors; further: nearly all actives have a fitted effect of over 55% in size
#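 DT40 Tdp1-/-;hTDP1 cells, no CPT (DMSO vehicle only), 400 cells/well; compounds pin-transferred; ≥48 hr, 37 °C; CellTiter-Glo 30 min RT dark, luminescence read.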
# KB-3-1 cytotox: KB-3-1 parental cell cytotoxicity; KB-3-1 viability, CellTiter-Glo ATP luminescence, 72 h; Potency, µM (series often up to 46.1 µM), most hits filed as cytotoxic; actives 1.4% (n = 400,000); further: nearly all actives have a fitted effect of over 60% in size
#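 72 h, 37 °C compound treatment of KB-3-1 parental cells; CellTiter-Glo added, 10 min, luminescence read. Data corrected against DMSO-only plates and normalized before curve fitting.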
# TDP1 cell CPT: growth inhibition of DT40 Tdp1-/-;hTDP1 cells with camptothecin (screen for TDP1 inhibitors); chicken DT40 Tdp1-/-;hTDP1 cells + 20 nM CPT, ATP luminescence, 48 h; Potency, µM (highest dose often 46.2 µM), inactives show top-dose activity change, negative = growth inhibition, usual class: inhibitors; actives 12% (n = 420,000); AID 686979; further: nearly all actives have a fitted effect of over 55% in size
#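 Cell growth measured by CellTiter-Glo luminescence after a minimum 48 h, 37 C compound exposure with 20 nM CPT in Tdp1-knockout DT40 cells stably expressing hTDP1, seeded 400/well; qHTS titration format.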
# KB-V1 MDR tox: kills drug-selected multidrug resistant KB-V1 cells; KB-V1 MDR cells viability, CellTiter-Glo, 72 h; Potency, µM (doses to about 46.1 µM), usual class: cytotoxic; actives 3.4% (n = 400,000); further: nearly all actives have a fitted effect of over 60% in size
#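 Cytotoxicity via CellTiter-Glo luminescence after 72 h compound exposure at 37 degrees C. Cells: drug-selected KB-V1 line, DMEM phenol-red free plus 10% FBS. Compounds tested at multiple concentrations; normalized data fitted to concentration-effect curves.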
# * hit, by the source's call; i = inactive; ? = inconclusive; nt = no result given; [ ] = another dose, or the depositor's remark. An excerpt weighted towards active compounds, which were near 19% of everything screened. The call rests on the fitted dose curve; in most records, active means well fitted curve in the direction sought with a large enough effect; inconclusive means small, poorly fitted or top-dose-only effect, or another doubt; inactive means no such curve, though single readings can be large; an effect the other way counts as inactive or inconclusive. Unless noted, on the % scale 0 is the no-effect control and ±100 the full control effect; potency means the concentration at half of the fitted maximal effect.
SMILES,HT1080-NT tox,HT1080 IDH1KD tx,DT40 TDP1 no CPT,KB-3-1 cytotox,TDP1 cell CPT,KB-V1 MDR tox
O=C(/C=C/c1ccco1)Oc1cccc2cccnc12,?,21µM*,?,i,?,i
CCOc1ccccc1N1CCN(C(=O)CNC(=O)c2ccc(OC)c(OC)c2)CC1,-3%,5%,?,?,4%,i
CCn1c(=O)c(CCC(=O)NCC2CCCO2)c(C)c2c(C)nn(-c3ccc(C)cc3)c21 (configuration not stated),0%,0%,?,i,23µM*,i
CC(C)c1onc(C(=O)N(C)Cc2ccccc2)c1[N+](=O)[O-],-9%,6%,-13%,i,14%,i
Cc1ccc2onc(CNC(=O)N3CCN(c4cc(Cl)ccc4C)CC3)c2c1,nt,nt,?,i,?,i
O=C(CC[C@H]1O[C@@H](n2ccc(=O)[nH]c2=O)[C@H](O)[C@@H]1O)NCc1ccccc1,1%,4%,-4%,i,3%,i
COc1ccc2nc(N/C(N)=N/C(=S)Nc3ccccc3)nc(C)c2c1,-7%,0%,8.2µM*,?,26µM*,9.2µM*
O=C(Nc1ccc(N2CCOCC2)cc1)c1cccc(S(=O)(=O)N2CCCCCC2)c1,-2%,0%,1%,i,-27%,i
COc1ccc(Cl)cc1NC(=O)CCCN1C(=O)C(c2ccccc2)Oc2cccnc21 (configuration not stated),nt,nt,23µM*,?,18µM*,i
OC(c1ccccc1)(c1nc(-c2cccc3cccnc23)cs1)C(F)(F)F (configuration not stated),?,?,?,?,23µM*,i
CCOC(=O)c1sc(=S)n(C)c1NC(=O)c1ccccc1Cl,-1%,10%,?,i,?,i
Cc1ccc(C(C(=O)NC2CCCC2)N(C(=O)Cc2cccs2)c2ccc(C)c(C)c2)o1 (configuration not stated),0%,?,22µM*,i,?,21µM*
CCN(CC)c1ccc(/C=C2\CCC(/C=C(/C#N)C(=O)Nc3ccccc3F)=C2N2CCOCC2)cc1,13%,15%,2.3µM*,i,2.1µM*,i
O=C(NNS(=O)(=O)c1ccccc1[N+](=O)[O-])c1ccc(F)cc1,-18%,?,16µM*,?,?,i
N#CC1=C(SCc2ccccc2)NC(=O)CC1c1ccco1 (configuration not stated),4%,-1%,-3%,i,-26%,i
COc1ccc(C2=Nc3ccccc3N(C(=O)c3ccc4c(c3)OCO4)C2C(=O)NCc2ccccc2)cc1 (configuration not stated),-41%,?,?,4.6µM*,?,?
COc1ccc(S(=O)(=O)N2C3CCC2CC(NC(=O)NC2CCCCC2)C3)cc1 (configuration not stated),7%,-7%,?,i,?,16µM*
COc1cccc(CNC(=O)c2ccc(-c3nc(CSc4ccccc4)c(C)o3)cc2)c1,nt,nt,?,i,-20%,i
CCc1ccc2c(c1)[C@H]1OCC[C@H]1[C@@H](c1cccs1)N2,4.1µM*,3.7µM*,7.3µM*,13µM*,13µM*,?
CC(C(c1ccc2c(c1)OCO2)c1c(N)n(C)c(=O)n(C)c1=O)[N+](=O)[O-] (configuration not stated),-16%,0%,16µM*,i,?,?
Cc1cccc(NC(=S)/N=C(\N)Nc2nc(C)c3ccc(C)cc3n2)c1,-27%,?,12µM*,i,15µM*,i
O=C(C[C@H]1CC[C@H](NC(=O)Nc2ccccc2F)[C@@H](CO)O1)NCc1ccc(-c2ccccc2)cc1,-8%,-5%,-25%,i,?,i
CC1=C(C(=O)N(C(C)C)C(C)C)CC(CC(=O)NCCc2ccccn2)C(=O)N1CCCN1CCCC1=O (configuration not stated),14%,12%,4%,i,0%,?

# Screening data from PubChem BioAssay.
